{
  "source": "ChEMBL document CHEMBL3988442",
  "about": "“University of Dundee, Small-Polar-MMV Screening Library” (2021)",
  "note": "The campaign covered roughly 48,000 compounds. About 13,000 (27%) showed an effect of 50% or more. The list shows a part of the results.",
  "data": [
    {"test_system": "Wolbachia pipientis", "assay": "Anti-Wolbachia Cell-Based Screen", "format": "functional", "set-up": "scale not given: in the data most compounds retested in dose-response had high values", "settings": "5 µM", "units": {"Percent Effect": "%"}, "values": [
      {"smiles": "CNS(=O)(=O)c1cccc(C(C)NCc2ccc(C)c(C)c2)c1", "note": "(stereo not drawn)", "Percent Effect": -2.241},
      {"smiles": "CC(C)Cn1cnc2ccc(NC(=O)CCCn3cccn3)cc2c1=O", "Percent Effect": 102.5},
      {"smiles": "CN1C(=O)CC(C(=O)O)C12CCN(Cc1ccc(F)c(Cl)c1)CC2", "note": "(stereo not drawn)", "Percent Effect": 19.25},
      {"smiles": "Cn1cc(N2CCC3(CCN(S(=O)(=O)C4CC4)C3)C2=O)cn1", "note": "(stereo not drawn)", "Percent Effect": -13.56},
      {"smiles": "CCOc1ccc(Oc2cc(CN)ccn2)cc1", "Percent Effect": 101.1},
      {"smiles": "COc1cccc(OC)c1C(C(=O)O)N(C)Cc1c(C)n[nH]c1C", "note": "(stereo not drawn)", "Percent Effect": -9.19},
      {"smiles": "CC(C)c1nnc(NC(=O)NC2CCOc3ccccc32)s1", "note": "(stereo not drawn)", "Percent Effect": -12.43},
      {"smiles": "CN1CCN(CCCNC(=O)c2cc(Cl)c3c(c2)OCO3)CC1", "Percent Effect": 11.84},
      {"smiles": "O=C(NC1CC1)c1cc(NC(=O)N2CCOCC2)ccc1Cl", "Percent Effect": -10.77},
      {"smiles": "CC(C)c1noc(C(C)N2CCN(CCCN3CCCC3=O)CC2)n1", "note": "(stereo not drawn)", "Percent Effect": 113.6},
      {"smiles": "Cc1nnc([C@@H]2C[C@H]3CN(C(=O)c4sccc4C)C[C@H]3O2)[nH]1", "Percent Effect": -0.8336},
      {"smiles": "Cc1noc(C)c1CN(C)C(=O)COc1cccc(C#N)c1", "Percent Effect": -12.54},
      {"smiles": "COCCn1ccc2c(NC(=O)c3n[nH]c4c3CCCC4)cccc21", "Percent Effect": 111.2},
      {"smiles": "COC(C)c1cccc(NCc2ccsc2)c1", "note": "(stereo not drawn)", "Percent Effect": -13.03},
      {"smiles": "Clc1ccc(-c2nnc([C@H]3CCN(C4CCCCC4)C3)o2)cc1", "Percent Effect": 11.2},
      {"smiles": "Cn1ccnc1CN1CCN(c2ccc(C#N)cn2)CC1", "Percent Effect": -0.9775},
      {"smiles": "CC(CC(=O)N1CCN(c2cnccn2)CC1)c1ccc(F)cc1", "note": "(stereo not drawn)", "Percent Effect": 3.505},
      {"smiles": "CN(C)c1nc(N)nc(CSCCC(=O)Nc2cccc(Cl)c2)n1", "Percent Effect": 5.106},
      {"smiles": "O=C1CC[C@@H]2[C@@H](CCN2S(=O)(=O)C2CC2)N1CC1CC1", "Percent Effect": 105.6},
      {"smiles": "N#Cc1ccccc1C(=O)Nc1cccc(CN2CCC(CO)CC2)c1", "Percent Effect": 103.3},
      {"smiles": "COCC1CC2(CCN(C(=O)c3occc3C)CC2)CN1C(C)C.O=C(O)C(F)(F)F", "note": "(stereo not drawn)", "Percent Effect": 98.04},
      {"smiles": "Cc1ccc(C(N)c2cccc(S(C)(=O)=O)c2)cc1", "note": "(stereo not drawn)", "Percent Effect": 1.85},
      {"smiles": "CCn1cc(CNc2ccc(Br)c(OC)c2)cn1", "Percent Effect": 3.911},
      {"smiles": "Cc1nc(CN2CCCC(c3cc(C(N)=O)[nH]n3)C2)oc1C", "note": "(stereo not drawn)", "Percent Effect": 110.2},
      {"smiles": "CCCC(C)NCc1cnc(-c2cccc(C)c2)nc1", "note": "(stereo not drawn)", "Percent Effect": 4.812},
      {"smiles": "CN1CCC(C(=O)N2CCCN(c3cccnn3)CC2)C1", "note": "(stereo not drawn)", "Percent Effect": -4.749},
      {"smiles": "Cn1nc(C(=O)NC2CC(C)(C)NC(C)(C)C2)cc1NC(=O)C1CC1", "Percent Effect": -0.3555},
      {"smiles": "CNC(=O)[C@@]12CCC3(CCN(S(C)(=O)=O)CC3)[C@@H]1CN(S(C)(=O)=O)C2", "Percent Effect": 14.17},
      {"smiles": "Cc1nc2cc(=O)[nH]n2c(C)c1CC(=O)Nc1cn[nH]c1", "Percent Effect": -20.81},
      {"smiles": "CC(C)c1ccn(C2(C(=O)O)CCN(c3cc(C(N)=O)ccn3)CC2)n1", "Percent Effect": 10.23},
      {"smiles": "COc1cc(C(C)=O)ccc1OCCNCc1ccco1.Cl", "Percent Effect": -30.68},
      {"smiles": "CCO[C@@H]1CC[C@H]2[C@H]1OCCN2CCOCc1ccccc1.O=C(O)C(F)(F)F", "Percent Effect": -21.46},
      {"smiles": "COc1ccccc1C1CNC(=O)c2nc(-c3ncc[nH]3)[nH]c2C1", "note": "(stereo not drawn)", "Percent Effect": -17.95},
      {"smiles": "O=C(Cc1ccc2c(c1)CCC2)N1CCCC(n2cccn2)C1", "note": "(stereo not drawn)", "Percent Effect": -2.086},
      {"smiles": "COc1cc(C(C)=O)ccc1SCC(=O)Nc1cccc(C)n1", "Percent Effect": 6.413},
      {"smiles": "COCCn1ccc(NC(=O)Nc2ccncc2)n1", "Percent Effect": 5.636},
      {"smiles": "CCNC(=O)C1CCCN1S(=O)(=O)c1sc(=O)[nH]c1C", "note": "(stereo not drawn)", "Percent Effect": -8.251},
      {"smiles": "C[S+]([O-])c1ccc(CNc2ccc(F)cc2OC(F)F)cc1", "note": "(stereo not drawn)", "Percent Effect": 0.9094},
      {"smiles": "COc1ccc(CNC(=O)CNc2ccccc2OC)cc1", "Percent Effect": -12.04},
      {"smiles": "CC(C)(C)c1ncc(C(=O)NCCNC(=O)Cc2ccccc2)s1", "Percent Effect": 94.92},
      {"smiles": "Cl.O=C1NCCCCC1NCc1csc(-c2ccc(F)cc2)n1", "note": "(stereo not drawn)", "Percent Effect": -5.681},
      {"smiles": "CCc1ccsc1C(=O)N1CCN(C(=O)c2ccc(C)o2)CC1", "Percent Effect": -4.902},
      {"smiles": "COc1ncccc1CNC(=O)Nc1ccc(N(C)C)nc1", "Percent Effect": 102.4},
      {"smiles": "CCOc1ccc(CCC(=O)N2CC[C@H]3C(=O)NCCO[C@H]3C2)cc1", "Percent Effect": 8.218},
      {"smiles": "CCN(CC)S(=O)(=O)N1CCCC1c1nnc2n1CCN(C)CC2", "note": "(stereo not drawn)", "Percent Effect": 109.2},
      {"smiles": "Cn1cc(CN2CCC3(CC2)CC(=O)Nc2ccccc23)cn1", "Percent Effect": -46.12},
      {"smiles": "CC(C)NS(=O)(=O)c1cc(C(=O)O)cc(-c2ccccc2F)c1", "Percent Effect": 2.884},
      {"smiles": "CCN1CC2(CCC1=O)CCN(Cc1cc(F)ccc1Cl)CC2", "Percent Effect": -6.305},
      {"smiles": "CCn1cnnc1CNC(=O)NC(c1ccccc1)C1CCCC1", "note": "(stereo not drawn)", "Percent Effect": 9.923},
      {"smiles": "O=C(Cc1cccs1)NCC1(O)CCSCC1", "Percent Effect": 3.486},
      {"smiles": "Cc1ccnc(N2CCN(Cc3ccccc3)CC(O)C2)c1", "note": "(stereo not drawn)", "Percent Effect": 10.83},
      {"smiles": "CCOC(C)C(=O)NS(=O)(=O)c1cccc2cc(C)cnc12", "note": "(stereo not drawn)", "Percent Effect": 6.301},
      {"smiles": "CN(C1CCCCC1)S(=O)(=O)N1CCN(Cc2ccco2)CC1", "Percent Effect": 20.54},
      {"smiles": "COCC1CN(C(=O)C2=CCCC2)Cc2cnn(CC3CC3)c21", "note": "(stereo not drawn)", "Percent Effect": -0.9151},
      {"smiles": "COc1ccc(F)cc1C(=O)Nc1nnc(C)s1", "Percent Effect": 1.67},
      {"smiles": "Cc1noc(NC(=O)c2ccc(Br)cc2)n1", "Percent Effect": 7.251},
      {"smiles": "CN1CCCCC[C@@H]2[C@@H]1[C@H](c1ccccc1)CN2C(=O)c1cccnc1", "Percent Effect": 98.96},
      {"smiles": "COc1nc2ccn(CCc3scnc3C)c(=O)c2cc1C#N", "Percent Effect": -7.908},
      {"smiles": "Cc1ncc2c(n1)C1(CCN(C(=O)C(C)C)CC1)OCC2.Cl", "Percent Effect": 141.2},
      {"smiles": "N#Cc1cc(NC(=O)c2cscn2)ccc1N1CCC(O)CC1", "Percent Effect": -15.52},
      {"smiles": "O=C(NCc1ccc(-n2cncn2)nc1)c1ccoc1", "Percent Effect": 0.1706},
      {"smiles": "CC(=O)Nc1nc(CN2CCCC2c2cnn(C)c2)cs1", "note": "(stereo not drawn)", "Percent Effect": -2.623},
      {"smiles": "CNc1cc(-c2nc(CCN3CCCC3=O)no2)ccn1", "Percent Effect": 8.6},
      {"smiles": "O=C(O)C(F)(F)F.O=C(c1ccccc1F)N1CCC2(CC1)CC(N1CCCC1)CO2", "note": "(stereo not drawn)", "Percent Effect": 116.8},
      {"smiles": "CCc1ncc2c(n1)CN(C(=O)COC)C2", "Percent Effect": 5.323},
      {"smiles": "COCCOCCNC(=O)C(C)Oc1ccccc1C(F)(F)F", "note": "(stereo not drawn)", "Percent Effect": 0.2325},
      {"smiles": "CC(C)c1cc(C(=O)NCC2CCCN(c3ncccn3)C2)n(C)n1", "note": "(stereo not drawn)", "Percent Effect": 135},
      {"smiles": "O=C(c1cc(C2CC2)on1)N1C[C@H]2CC[C@](O)(c3ccccc3F)[C@H]2C1", "Percent Effect": 127.6},
      {"smiles": "CCCC(C)CS(=O)(=O)NCCc1csc(N2CCCC2)n1", "note": "(stereo not drawn)", "Percent Effect": 5.842},
      {"smiles": "C[C@@H](NC(=O)c1cccs1)c1onc(-c2cccnc2)c1C(=O)O.Cl", "Percent Effect": -7.123},
      {"smiles": "COCc1cncc2c1CCN(C(=O)c1ccc(C#N)cc1)C2.O=C(O)C(F)(F)F", "Percent Effect": 122.8},
      {"smiles": "Cc1cnn(CC2CN(CCS(C)(=O)=O)CCO2)c1", "note": "(stereo not drawn)", "Percent Effect": -18.36},
      {"smiles": "Cc1nc2oc(C(=O)N3CCCC3)c(N)c2c2c1CCCC2", "Percent Effect": 89.55}
    ]}
  ]
}
